23 molecules from PubChem BioAssay (EPA / NIEHS) can be followed below.

Results filed as inconclusive are left out. Active and inactive are the calls of the source. How the source made its calls: active means hit-call score of the fitted dose curve at least 0.9, where 1 is the maximum; inconclusive means response in the unintended direction; inactive means score below 0.9.

Assay [1] addresses human Matrix Metalloproteinase-9 (MMP9), MMP9 (gene 4318) (UniProt P14780). The assay is described as follows: NVS_ENZ_hMMP9: NovaScreen (NVS) Enzymatic Assay for human Matrix Metalloproteinase-9 (MMP9) (AID 2283190).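 Further: cell-free recombinant MMP9 protease activity read by fluorescent substrate signal; active means inhibition seen as loss of fluorescence signal versus DMSO.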 In a few lines:
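Inhibition was scored as loss of fluorescence signal against DMSO controls. The recombinant protease was exposed to chemicals for 1 hour before reading; initial testing used 25 uM in duplicate.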

The target of assay [2] is human Phosphodiesterase 5 (PDE5), PDE5A (gene 8654) (UniProt O76074). Kind of assay: NVS_ENZ_hPDE5: NovaScreen (NVS) Enzymatic Assay for human Phosphodiesterase 5 (PDE5) (AID 2283194). A digest of the protocol:
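Recombinant human PDE5 with specific substrate, read 1 h after dosing by fluorescence with electrophoretic mobility-shift separation of substrate and product. Initial single-concentration duplicate screen at 25 uM, actives followed in concentration series; loss of activity versus DMSO.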

Assay [3] deals with human Matrix Metalloproteinase-2 (MMP2), MMP2 (gene 4313) (UniProt P08253). Kind of assay: NVS_ENZ_hMMP2: NovaScreen (NVS) Enzymatic Assay for human Matrix Metalloproteinase-2 (MMP2) (AID 2283184). In a few lines:
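Cell-free recombinant MMP2 activity with a fluorescent substrate, read 1 h after dosing. Primary screen in duplicate at 25 uM; actives then run in concentration series; loss of signal fitted versus DMSO.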

In assay [4] the target is human Phosphodiesterase 4A1 (PDE4A1), PDE4A (gene 5141) (UniProt P27815). Kind of assay: NVS_ENZ_hPDE4A1: NovaScreen (NVS) Enzymatic Assay for human Phosphodiesterase 4A1 (PDE4A1) (AID 2283191). A digest of the protocol: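 Cell-free recombinant human PDE4A1 with fluorescent substrate; product separated by electrophoretic mobility shift, 1 h. Screened at 25 uM, then up to 50 uM in concentration-response; loss of signal fitted against DMSO.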

For assay [5], the target named is human Matrix Metalloproteinase-7 (MMP7), MMP7 (gene 4316) (UniProt P09237). Kind of assay: NVS_ENZ_hMMP7: NovaScreen (NVS) Enzymatic Assay for human Matrix Metalloproteinase-7 (MMP7) (AID 2283183). A digest of the protocol:
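Cell-free fluorescence enzymatic assay read 1 h after compound addition, activity loss analyzed against DMSO. Primary duplicate testing at 25 uM; compounds meeting threshold rerun in singleton concentration-response up to 50 uM.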

Assay [6] deals with Mitogen-activated protein kinase 3 (Homo sapiens) (UniProt P27361). Kind of assay: NVS_ENZ_hMAPK3: NovaScreen (NVS) Enzymatic Assay for human Mitogen-Activated Protein Kinase 3 (MAPK 3) (AID 2283177). In a few lines: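 Cell-free enzymatic assay with recombinant protein and specific substrate; fluorescence and electrophoretic mobility shift read-out 1 h after dosing. Primary screen duplicate at 25 uM; actives then run in concentration-response up to 50 uM, loss of signal versus DMSO.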

In assay [7] the target is human Mitogen- and Stress-activated Protein Kinase-1 (Msk1), RPS6KA5 (gene 9252) (UniProt O75582). The assay is described as follows: NVS_ENZ_hMsk1: NovaScreen (NVS) Enzymatic Assay for human Mitogen- and Stress-activated Protein Kinase-1 (Msk1) (AID 2283187). In a few lines: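 Recombinant kinase with fluorescent substrate; product separated by electrophoretic mobility shift, read 1 h after dosing. Screened in duplicate at 25 uM; hits (e.g. ≥30% inhibition) tested in concentration–response up to 50 uM. DMSO baseline.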

Assay [8] addresses human Janus Kinase 2 (Jak2), JAK2 (gene 3717) (UniProt O60674). The assay is described as follows: NVS_ENZ_hJak2: NovaScreen (NVS) Enzymatic Assay for human Janus Kinase 2 (Jak2) (AID 2283169). A digest of the protocol: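 Cell-free recombinant human JAK2 enzyme activity assay, fluorescence/electrophoretic mobility shift read 1 h after dosing. Screened in duplicate at 25 uM, then concentration-response up to 50 uM; activity as signal loss relative to DMSO.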

The target in assay [9] is human Matrix Metalloproteinase-3 (MMP3), MMP3 (gene 4314) (UniProt P08254). Kind of assay: NVS_ENZ_hMMP3: NovaScreen (NVS) Enzymatic Assay for human Matrix Metalloproteinase-3 (MMP3) (AID 2283185). A digest of the protocol: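 Cell-free recombinant human MMP3 activity, fluorescence intensity read 1 h after dosing. Primary screen duplicate at 25 uM, actives retested in concentration series; loss of signal vs DMSO baseline.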

Assay [10] addresses human Phosphodiesterase 10 (PDE10), PDE10A (gene 10846) (UniProt Q9Y233). Kind of assay: NVS_ENZ_hPDE10: NovaScreen (NVS) Enzymatic Assay for human Phosphodiesterase 10 (PDE10) (AID 2283195). A digest of the protocol: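 Recombinant human PDE10 with fluorescent substrate, 1 h, product separated by electrophoretic mobility shift. Loss of enzyme activity fitted against DMSO; initial screen 25 uM in duplicate, actives run to 50 uM maximum.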

Assay [11] deals with Collagenase 3 (Homo sapiens) (UniProt P45452). The assay is described as follows: NVS_ENZ_hMMP13: NovaScreen (NVS) Enzymatic Assay for human Matrix Metalloproteinase-13 (MMP13) (AID 2283182). In a few lines: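 Recombinant MMP13 cleaving fluorescent substrate, cell-free, measured 1 h after dosing. Primary duplicate screen at 25 uM; actives tested in concentration-response up to 50 uM; loss of signal relative to DMSO.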

Assay [12] has as its target human MAP Kinase-Activated Protein Kinase 2 (MAPKAPK2), MAPKAPK2 (gene 9261) (UniProt P49137). Kind of assay: NVS_ENZ_hMAPKAPK2: NovaScreen (NVS) Enzymatic Assay for human MAP Kinase-Activated Protein Kinase 2 (MAPKAPK2) (AID 2283178). In a few lines:
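Cell-free recombinant human MAPKAPK2 activity measured by fluorescence with electrophoretic mobility shift separation of substrate and product, 1 hr after dosing. Loss of signal versus DMSO; primary screen at 25 uM, concentration-response up to 50 uM.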

Chain of human Matrix Metalloproteinase-3 (MMP3), MMP3 (gene 4314) (P08254 whole entry, looked up): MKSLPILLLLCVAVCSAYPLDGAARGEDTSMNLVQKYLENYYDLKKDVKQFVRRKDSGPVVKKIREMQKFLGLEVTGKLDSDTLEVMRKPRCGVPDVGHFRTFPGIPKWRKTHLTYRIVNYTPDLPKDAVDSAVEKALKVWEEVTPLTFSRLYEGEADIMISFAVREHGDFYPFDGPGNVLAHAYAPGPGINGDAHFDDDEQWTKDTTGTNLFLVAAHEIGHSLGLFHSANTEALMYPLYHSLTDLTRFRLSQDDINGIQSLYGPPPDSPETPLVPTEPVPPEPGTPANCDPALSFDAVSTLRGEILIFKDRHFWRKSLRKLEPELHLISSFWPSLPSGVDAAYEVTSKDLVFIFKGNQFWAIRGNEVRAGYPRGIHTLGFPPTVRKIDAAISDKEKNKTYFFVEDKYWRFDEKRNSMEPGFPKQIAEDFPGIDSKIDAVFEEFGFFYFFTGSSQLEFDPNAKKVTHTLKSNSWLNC
Chain of human Matrix Metalloproteinase-7 (MMP7), MMP7 (gene 4316) (P09237 whole entry, looked up): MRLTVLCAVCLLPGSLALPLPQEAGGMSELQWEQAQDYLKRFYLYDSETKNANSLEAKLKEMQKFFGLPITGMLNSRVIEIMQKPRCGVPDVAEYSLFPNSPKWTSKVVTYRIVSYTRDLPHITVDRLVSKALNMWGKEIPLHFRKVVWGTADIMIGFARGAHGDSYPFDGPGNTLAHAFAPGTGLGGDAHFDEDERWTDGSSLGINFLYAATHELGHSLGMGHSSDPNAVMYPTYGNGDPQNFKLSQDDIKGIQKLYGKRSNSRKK
Chain of human Matrix Metalloproteinase-9 (MMP9), MMP9 (gene 4318) (P14780 whole entry, looked up): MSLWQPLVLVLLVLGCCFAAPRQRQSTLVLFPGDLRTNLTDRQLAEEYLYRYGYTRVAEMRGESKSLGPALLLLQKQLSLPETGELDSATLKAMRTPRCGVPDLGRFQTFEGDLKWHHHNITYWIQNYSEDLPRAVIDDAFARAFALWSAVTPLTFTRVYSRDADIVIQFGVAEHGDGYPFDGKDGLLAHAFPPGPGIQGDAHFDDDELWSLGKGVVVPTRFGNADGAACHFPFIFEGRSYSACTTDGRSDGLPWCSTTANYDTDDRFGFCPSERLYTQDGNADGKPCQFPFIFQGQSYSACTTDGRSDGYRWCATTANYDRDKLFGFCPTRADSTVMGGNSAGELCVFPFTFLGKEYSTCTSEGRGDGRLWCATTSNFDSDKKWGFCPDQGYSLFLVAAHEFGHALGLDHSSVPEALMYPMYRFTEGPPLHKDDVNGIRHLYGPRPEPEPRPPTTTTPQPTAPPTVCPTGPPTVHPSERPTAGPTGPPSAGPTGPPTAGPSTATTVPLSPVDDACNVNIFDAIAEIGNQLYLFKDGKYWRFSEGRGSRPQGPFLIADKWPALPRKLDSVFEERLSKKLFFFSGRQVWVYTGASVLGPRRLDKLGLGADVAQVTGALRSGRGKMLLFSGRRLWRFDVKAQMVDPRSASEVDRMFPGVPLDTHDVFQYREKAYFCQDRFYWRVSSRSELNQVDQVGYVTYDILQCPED
Chain of human Matrix Metalloproteinase-2 (MMP2), MMP2 (gene 4313) (P08253 whole entry, looked up): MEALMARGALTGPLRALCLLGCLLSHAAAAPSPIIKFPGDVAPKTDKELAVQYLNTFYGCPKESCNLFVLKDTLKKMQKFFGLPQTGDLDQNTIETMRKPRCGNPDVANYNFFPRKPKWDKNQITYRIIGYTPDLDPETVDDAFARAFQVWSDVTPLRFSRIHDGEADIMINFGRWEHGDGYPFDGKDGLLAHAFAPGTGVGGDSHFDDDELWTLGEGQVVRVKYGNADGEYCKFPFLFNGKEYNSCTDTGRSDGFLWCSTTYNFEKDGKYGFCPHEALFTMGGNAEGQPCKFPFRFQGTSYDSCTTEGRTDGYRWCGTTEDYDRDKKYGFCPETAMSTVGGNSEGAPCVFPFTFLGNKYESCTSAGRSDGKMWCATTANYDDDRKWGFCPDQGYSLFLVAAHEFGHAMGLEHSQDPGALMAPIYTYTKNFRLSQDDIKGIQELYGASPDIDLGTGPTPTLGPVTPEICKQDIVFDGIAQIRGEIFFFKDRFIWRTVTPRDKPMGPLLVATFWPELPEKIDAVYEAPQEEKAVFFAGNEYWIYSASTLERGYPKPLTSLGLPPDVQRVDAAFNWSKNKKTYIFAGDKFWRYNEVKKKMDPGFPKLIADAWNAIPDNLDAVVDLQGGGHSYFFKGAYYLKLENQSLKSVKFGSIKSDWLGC
Chain of human Mitogen- and Stress-activated Protein Kinase-1 (Msk1), RPS6KA5 (gene 9252) (O75582 whole entry, looked up): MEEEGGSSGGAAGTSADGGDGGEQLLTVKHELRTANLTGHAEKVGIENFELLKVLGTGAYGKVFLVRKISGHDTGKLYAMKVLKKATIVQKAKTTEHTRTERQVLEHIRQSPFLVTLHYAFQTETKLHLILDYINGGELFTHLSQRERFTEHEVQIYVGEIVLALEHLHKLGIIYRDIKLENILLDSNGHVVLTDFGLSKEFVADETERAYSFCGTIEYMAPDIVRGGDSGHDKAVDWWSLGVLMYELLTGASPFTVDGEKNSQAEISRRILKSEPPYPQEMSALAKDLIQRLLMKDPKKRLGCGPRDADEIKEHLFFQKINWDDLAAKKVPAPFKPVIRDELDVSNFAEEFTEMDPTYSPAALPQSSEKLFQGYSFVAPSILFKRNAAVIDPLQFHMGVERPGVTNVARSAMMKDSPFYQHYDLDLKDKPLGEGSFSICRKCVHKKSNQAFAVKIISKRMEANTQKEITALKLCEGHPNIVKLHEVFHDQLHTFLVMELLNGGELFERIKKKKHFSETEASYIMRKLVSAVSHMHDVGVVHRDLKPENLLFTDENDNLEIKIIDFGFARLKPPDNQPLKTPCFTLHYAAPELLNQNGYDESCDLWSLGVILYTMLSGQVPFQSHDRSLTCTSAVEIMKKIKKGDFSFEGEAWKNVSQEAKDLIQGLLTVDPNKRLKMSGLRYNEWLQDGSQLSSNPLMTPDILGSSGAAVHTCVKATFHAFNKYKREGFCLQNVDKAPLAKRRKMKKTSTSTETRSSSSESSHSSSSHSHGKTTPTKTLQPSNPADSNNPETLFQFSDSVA
Chain of human Janus Kinase 2 (Jak2), JAK2 (gene 3717) (O60674 whole entry, looked up): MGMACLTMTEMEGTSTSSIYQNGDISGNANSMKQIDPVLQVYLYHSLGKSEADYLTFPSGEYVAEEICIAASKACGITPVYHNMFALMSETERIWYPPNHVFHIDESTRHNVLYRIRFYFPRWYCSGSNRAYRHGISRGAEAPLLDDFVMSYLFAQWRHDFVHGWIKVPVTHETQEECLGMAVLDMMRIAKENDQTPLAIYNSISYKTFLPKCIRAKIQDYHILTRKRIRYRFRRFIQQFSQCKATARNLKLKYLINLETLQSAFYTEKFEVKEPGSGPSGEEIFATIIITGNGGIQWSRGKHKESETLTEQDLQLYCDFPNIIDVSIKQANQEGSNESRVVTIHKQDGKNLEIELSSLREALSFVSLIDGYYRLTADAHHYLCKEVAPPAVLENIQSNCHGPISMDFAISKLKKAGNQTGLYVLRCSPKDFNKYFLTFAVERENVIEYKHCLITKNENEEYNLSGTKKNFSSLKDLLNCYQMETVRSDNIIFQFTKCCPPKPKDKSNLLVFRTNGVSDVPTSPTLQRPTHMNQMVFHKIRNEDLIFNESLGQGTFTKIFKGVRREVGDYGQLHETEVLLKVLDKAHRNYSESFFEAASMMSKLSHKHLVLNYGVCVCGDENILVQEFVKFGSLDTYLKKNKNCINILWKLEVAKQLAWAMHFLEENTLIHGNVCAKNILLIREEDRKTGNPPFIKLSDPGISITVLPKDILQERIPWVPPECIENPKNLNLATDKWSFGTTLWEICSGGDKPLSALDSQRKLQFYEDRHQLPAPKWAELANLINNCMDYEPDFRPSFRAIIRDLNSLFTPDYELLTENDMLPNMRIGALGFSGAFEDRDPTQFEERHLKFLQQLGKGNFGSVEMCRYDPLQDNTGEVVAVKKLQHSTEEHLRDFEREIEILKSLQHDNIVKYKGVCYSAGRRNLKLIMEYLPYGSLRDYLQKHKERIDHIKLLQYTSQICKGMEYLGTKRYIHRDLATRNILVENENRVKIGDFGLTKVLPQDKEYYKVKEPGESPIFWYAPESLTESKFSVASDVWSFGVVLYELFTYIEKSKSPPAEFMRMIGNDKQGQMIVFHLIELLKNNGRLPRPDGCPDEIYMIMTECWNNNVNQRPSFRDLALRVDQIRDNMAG
Chain of human Phosphodiesterase 4A1 (PDE4A1), PDE4A (gene 5141) (P27815 whole entry, looked up): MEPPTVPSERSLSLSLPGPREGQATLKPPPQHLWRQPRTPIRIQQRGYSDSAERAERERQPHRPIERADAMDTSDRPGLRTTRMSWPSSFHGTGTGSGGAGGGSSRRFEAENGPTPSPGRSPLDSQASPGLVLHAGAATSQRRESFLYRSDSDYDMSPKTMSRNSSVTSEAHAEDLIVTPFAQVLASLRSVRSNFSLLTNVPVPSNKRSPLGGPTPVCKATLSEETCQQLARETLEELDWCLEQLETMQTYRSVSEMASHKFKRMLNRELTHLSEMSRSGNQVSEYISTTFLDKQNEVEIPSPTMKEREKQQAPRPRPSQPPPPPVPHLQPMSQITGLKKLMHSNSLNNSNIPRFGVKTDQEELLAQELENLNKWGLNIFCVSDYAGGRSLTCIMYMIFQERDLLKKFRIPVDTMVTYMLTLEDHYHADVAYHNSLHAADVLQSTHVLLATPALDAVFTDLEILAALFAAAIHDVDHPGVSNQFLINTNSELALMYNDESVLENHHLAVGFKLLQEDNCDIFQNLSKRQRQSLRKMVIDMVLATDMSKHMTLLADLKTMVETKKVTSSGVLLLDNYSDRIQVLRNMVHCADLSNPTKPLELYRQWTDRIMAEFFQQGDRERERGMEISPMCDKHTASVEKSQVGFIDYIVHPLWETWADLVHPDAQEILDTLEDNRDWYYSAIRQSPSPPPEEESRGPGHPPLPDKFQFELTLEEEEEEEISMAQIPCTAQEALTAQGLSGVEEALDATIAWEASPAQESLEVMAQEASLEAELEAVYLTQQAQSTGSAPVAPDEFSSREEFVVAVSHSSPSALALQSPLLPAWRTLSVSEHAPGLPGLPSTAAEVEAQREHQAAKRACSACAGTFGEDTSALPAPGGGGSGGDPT

Take `CN(C)C(=O)C1(N2CCCCC2)CCN(CC[C@@]2(c3ccc(Cl)c(Cl)c3)CN(C(=O)c3ccccc3)CCO2)CC1`: the molecule was called inactive in assay [1] and in [2].

With `CC(C)(c1cc(Br)c(O)c(Br)c1)c1cc(Br)c(O)c(Br)c1`, the result in assay [3] was inactive.

In the case of `O=C(Nc1ccc(Cl)cc1)Nc1ccc(Cl)c(Cl)c1`, the call in assay [4] was inactive.

Regarding `C[C@]12CC[C@@H]3c4ccc(O)cc4CC[C@H]3[C@@H]1CC[C@H]2O`, in assay [5], the molecule was called inactive.

As for `c1ccc2ccccc2c1`, the outcome in assay [6] and in assay [7] was inactive.

Regarding `O=C(O)Cc1cc(I)c(Oc2ccc(O)c(I)c2)c(I)c1`, the result in [8] and in [9] was inactive. Further, the AC50 in assay [10] was 3.32 µM (active).

On to `CC[C@H](NC(=O)c1cc(F)ccc1NS(=O)(=O)c1cccc2cccnc12)c1ccccc1`, for which the result in assay [2] was inactive.

As to `NCc1cccc(C2CCN(C(=O)c3ccc(C#Cc4ccccc4F)o3)CC2)c1`, the AC50 is 19.5 µM (active) in assay [11], 10.1 µM (active) in assay [3] and 30.1 µM (active) in assay [1].

Take `CO[C@H]1/C=C/O[C@@]2(C)Oc3c(C)c(O)c4c(O)c(c(/C=N/N5CCN(C)CC5)c(O)c4c3C2=O)NC(=O)/C(C)=C\C=C\[C@H](C)[C@H](O)[C@@H](C)[C@@H](O)[C@@H](C)[C@H](OC(C)=O)[C@@H]1C`: the result in assay [11], in [5] and in assay [3] was inactive.

As for `CCCCCCCCOc1ccc(C(=O)c2ccccc2)c(O)c1`, the outcome in assay [9] was inactive.

Turning to `CCOC(=O)O[C@H](C)OC(=O)c1ccc2c(c1)cc(C(=O)NC1CCN(C(C)C)CC1)n2Cc1cc(-c2ccc(Cl)s2)on1`, the AC50 in assay [11] is 15.2 µM (active); in assay [1] it was 30.9 µM (active).

Take `O=C(O)c1ccccc1C(=O)OCc1ccccc1`: the call in assay [8] and in [7] was inactive.

For the molecule `CCCOC(=O)c1cc(O)c(O)c(O)c1`, in [9], the AC50 is 11.9 µM (active).

For `COc1cccc([C@H](O)C2CCN(CCc3ccc(F)cc3)CC2)c1OC`, the molecule was called inactive in [4] and in [2].

Consider `CCCCOC(=O)c1ccc(O)cc1`, for which, in assay [11], the AC50 is 25 µM (active). Besides, the result in [9] was inactive.

Consider `Cc1oc2c(NC(=O)c3c(Cl)cccc3Cl)cccc2c1C(C)(C)O`, for which the molecule was classed as inactive in assay [12].

For `Cc1c2ccccc2c(C)c2c1ccc1ccccc12`, the molecule was classed as inactive in assay [11].

In the case of `Cc1cc(F)ccc1-c1cc(N2CC[C@@H](O)[C@H]2CO)ncc1N(C)C(=O)C(C)(C)c1cc(C(F)(F)F)cc(C(F)(F)F)c1`, the AC50 in assay [2] is 4.05 µM (active).

In the case of `O=C1CCC(C2CCCCC2)CC1`, the molecule was called inactive in [9].

Consider `O=C=NCCCCCCN=C=O`, for which the molecule was called inactive in [1].

As to `COCC(C)OCC(C)OCC(C)O` (stereo unspecified), the outcome in assay [11] and in assay [5] was inactive.

With `Cc1cc2c(cc1C(F)(F)F)N(C(=O)Nc1ccc(Oc3cccnc3C)nc1)CC2`, in assay [12], the molecule was called inactive.

For `CCCCCCCCCCCC[N+](C)(C)C`, the result in [3] was inactive.

The AC50 is the concentration at which the activity in the assay is half-maximal.
